Test [1] is described as follows: compounds binding Alexa647 anti-His antibody – biochemical, small-molecule microarray, 635 nm fluorescence, artefact control for SMM control protein annotation, primary screen (AID 1128).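 Also: score merges feature fluorescence with signal-to-noise for each printed compound spot.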 The note with it: higher = more signal.
In test [2] the test system is Human papillomavirus type 1a E7 protein (residues 1-88). Nature of the test: HPV1a E7 small-molecule binders, primary screen, biochemical, small-molecule microarray, residues 1-88, 635 nm (AID 1129). The note with it: small-molecule microarray binding, fluorescence 635 nm; higher = more signal.
Test [3] has as its target Focal adhesion kinase 1 (Homo sapiens) (UniProt Q05397). The experiment in a line: PTK2 protein binding on printed compound slides – biochemical, small-molecule microarray, 635/667 nm fluorescence, BSA, DTT, primary screen (AID 1130).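 Also: composite of spot emission at 667 nm and signal to noise over triplicate slides.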 The note with it: 635 nm fluorescence, higher = more signal.
For test [4], the system named is Fibrinogen (Alexa647-labelled). Nature of the test: Alexa647-fibrinogen binding to printed small molecules – biochemical, small-molecule microarray, 635/667 nm fluorescence, artefact control for SMM control-protein annotation, profiling panel (AID 1131).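 Also: z-score merges 667 nm fluorescence with per-spot signal-to-noise over triplicate slides.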 The note with it: fibrinogen-A647 binding fluorescence, higher = more signal.
Test [5] addresses Follistatin (Homo sapiens) (UniProt P19883). The experiment in a line: FST protein binding to printed compounds – biochemical, small-molecule microarray, 635/667 nm fluorescence, primary screen (AID 1132). The note with it: 635 nm fluorescence, higher = more signal.
The target of test [6] is Fibroblast growth factor 2 (Homo sapiens) (UniProt P09038). The experiment in a line: basic fibroblast growth factor binding to printed compounds – biochemical, small-molecule microarray, 635/667 nm fluorescence, primary screen (AID 1133). The note with it: FGF2, fluorescence 635/667, higher = more signal.
Sequence of Fibroblast growth factor 2 (Homo sapiens) (P09038 whole entry, looked up): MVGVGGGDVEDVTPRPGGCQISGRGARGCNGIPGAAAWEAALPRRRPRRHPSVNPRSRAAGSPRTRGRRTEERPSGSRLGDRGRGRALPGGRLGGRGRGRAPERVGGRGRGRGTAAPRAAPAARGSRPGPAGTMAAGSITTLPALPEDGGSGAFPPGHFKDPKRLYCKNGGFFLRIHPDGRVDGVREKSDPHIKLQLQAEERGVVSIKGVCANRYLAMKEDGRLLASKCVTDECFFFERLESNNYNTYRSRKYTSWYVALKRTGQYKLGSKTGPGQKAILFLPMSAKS
Test [7] in a line: JC-1 mitochondrial potential readout, lung cancer cells – cell-based, A549, JC-1 fluorescence, basal, 24 h, 100 nL, profiling panel (AID 1138).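 Also: A549 lung adenocarcinoma cells under basal conditions with no added stimulus; test concentration not given here.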 The conditions noted are these: higher = more signal.
For another test, the system named is Lefty1. Nature of the test: Lefty1 protein binding to printed compounds – biochemical, small-molecule microarray, 635/667 nm fluorescence, primary screen (AID 1139). The conditions noted are these: fluorescence 635/667, higher = more signal.
For test [8], the system named is wheat germ agglutinin (Triticum aestivum), Alexa647-labelled. Nature of the test: Alexa647-WGA lectin binding to printed small molecules – biochemical, small-molecule microarray, 635/667 nm fluorescence, artefact control for SMM control-protein annotation, profiling panel (AID 1140).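 Also: score merges 667 nm feature emission with signal to noise over triplicate slides.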 The note with it: WGA-A647 binding, 635 nm fluorescence, higher = more signal.
Test [9] has as its target Luciferin 4-monooxygenase (Photinus pyralis) (UniProt P08659). Nature of the test: inhibition of purified Photinus pyralis luciferase – biochemical, luminescence, purified enzyme, 2006 set, primary screen (AID 1141).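 Also: cell-free assay with purified firefly luciferase at 100 ng per well in PBS; test concentration not given here.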 The note with it: purified firefly luciferase, SteadyGlo luminescence, 30 min; higher = more signal, called active from +8 up or from −8 down.
Test [10] has as its system Wnt5a (protein binding on small-molecule microarray). Nature of the test: small molecules binding Wnt5a protein – biophysical, small-molecule microarray, 635/667 nm fluorescence, primary screen (AID 1142).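 Also: fluorescence read at 667 nm with signal to noise per printed feature.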 The conditions noted are these: 635 nm fluorescence, higher = more signal.
A short description of test [11]: ATP-based viability of Huh7 replicon cells – cell-based, CellTiter-Glo luminescence, basal, 48 h, cytotoxicity control for HCV replication inhibitor project, primary screen (AID 1143).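 Also: Huh7 hepatoma cells carrying a hepatitis C replication reporter with no stimulus; test concentration not given here.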 The conditions noted are these: higher = more signal, called active from +8 up or from −8 down.
Test [12] can be described thus: Pseudomonas biofilm growth suppression – PAO1 strain, BacTiter-Glo luminescence, LB-PBS, primary screen (AID 1144). The note with it: P. aeruginosa PAO1 biofilm, 12 h, higher = more signal.
A short description of test [13]: basal CRE-LacZ reporter activity in PC12 – cell-based, unstimulated, primary screen (AID 1145). The note with it: no forskolin, luminescence, 4.5 h, higher = more signal, called active from +8 up or from −8 down.
Test [14] can be described thus: forskolin-driven CRE-LacZ activity in PC12 – cell-based, CRE-LacZ reporter, forskolin-stimulated, primary screen (AID 1146).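 Also: PC12 cells with 6xCRE LacZ reporter stimulated by forskolin 10 µM; beta-galactosidase reporter signal reflecting CREB driven transcription.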 The conditions noted are these: luminescence, 4.5 h, higher = more signal, called active from +8 up or from −8 down.
Test [15] addresses Streptavidin (Streptomyces avidinii) (UniProt P22629). The experiment in a line: compounds binding control protein streptavidin – biophysical, small-molecule microarray, 635/667 nm fluorescence, artefact control for SMM compound annotation, primary screen (AID 1147).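 Also: signal reflects streptavidin binding to arrayed compounds as a control protein.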 The conditions noted are these: higher = more signal.
Test [16] is described as follows: probe aInhba binding on compound microarray – biochemical, small-molecule microarray, 635/667 nm fluorescence, primary screen (AID 1148).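 Also: score merges 667nm spot fluorescence with signal-to-noise for antibody binding to printed compounds.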 The note with it: higher = more signal.
Test [17] has as its target Torsin-1A (Homo sapiens) (UniProt O14656). Nature of the test: TOR1A wild-type binding on microarray – cell lysate, small-molecule microarray, lysate, 635/667 nm, primary screen (AID 1149). The conditions noted are these: COS7 hTOR1A-WT lysate, 635 nm fluorescence, higher = more signal.
Test [18] shares this target. The experiment in a line: torsin A mutant lysate binding on microarrays – cell lysate, small-molecule microarray, COS7 lysate, 635/667 nm fluorescence, primary screen (AID 1150).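 Also: score pools 667 nm emission and signal to noise measuring lysate protein binding.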 The conditions noted are these: COS7 hTOR1A mutant lysate, 635 nm fluorescence, higher = more signal.
The subject of test [19] is Sonic hedgehog protein (Shh). The experiment in a line: Sonic hedgehog microarray binding compounds – biochemical, small-molecule microarray, 635/667 nm fluorescence, primary screen (AID 1151).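 Also: Shh protein binding to compounds spotted on small-molecule microarray slides; score combines spot fluorescence intensity with signal-to-noise across triplicate slides.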 The conditions noted are these: 635 nm fluorescence, higher = more signal.

Values joined by “and” are separate entries in the source; they are usually repeats but may differ in a detail not shown here. Identical values can stand only once. Active and inactive are the calls of the source. Unless noted, no rule for the calls is given here.

Sequence of Follistatin (Homo sapiens) (P19883 whole entry, looked up): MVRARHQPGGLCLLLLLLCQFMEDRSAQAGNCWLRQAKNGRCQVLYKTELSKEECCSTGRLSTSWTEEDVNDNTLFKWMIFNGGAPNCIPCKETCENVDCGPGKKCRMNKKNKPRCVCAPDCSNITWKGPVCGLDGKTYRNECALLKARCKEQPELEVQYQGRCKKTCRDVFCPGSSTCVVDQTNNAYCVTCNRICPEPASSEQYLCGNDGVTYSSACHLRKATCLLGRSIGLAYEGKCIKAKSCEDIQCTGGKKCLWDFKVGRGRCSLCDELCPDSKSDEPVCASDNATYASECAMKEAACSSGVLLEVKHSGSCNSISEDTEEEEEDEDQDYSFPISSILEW
Sequence of Luciferin 4-monooxygenase (Photinus pyralis) (P08659 whole entry, looked up): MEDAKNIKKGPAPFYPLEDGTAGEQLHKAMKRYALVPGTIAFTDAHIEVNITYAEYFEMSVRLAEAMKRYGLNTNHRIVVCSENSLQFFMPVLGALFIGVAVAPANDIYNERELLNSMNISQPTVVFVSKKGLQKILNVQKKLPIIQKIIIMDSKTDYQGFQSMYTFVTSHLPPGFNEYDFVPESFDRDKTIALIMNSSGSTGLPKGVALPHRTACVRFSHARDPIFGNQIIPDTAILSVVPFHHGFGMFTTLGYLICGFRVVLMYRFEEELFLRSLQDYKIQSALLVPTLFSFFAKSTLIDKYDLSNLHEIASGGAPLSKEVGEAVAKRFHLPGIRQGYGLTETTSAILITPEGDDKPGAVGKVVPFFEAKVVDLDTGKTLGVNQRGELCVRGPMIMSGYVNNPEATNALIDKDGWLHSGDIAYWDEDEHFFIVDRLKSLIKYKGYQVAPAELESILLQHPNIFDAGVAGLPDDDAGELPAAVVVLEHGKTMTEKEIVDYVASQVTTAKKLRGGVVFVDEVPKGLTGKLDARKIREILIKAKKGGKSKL
Sequence of Focal adhesion kinase 1 (Homo sapiens) (Q05397 whole entry, looked up): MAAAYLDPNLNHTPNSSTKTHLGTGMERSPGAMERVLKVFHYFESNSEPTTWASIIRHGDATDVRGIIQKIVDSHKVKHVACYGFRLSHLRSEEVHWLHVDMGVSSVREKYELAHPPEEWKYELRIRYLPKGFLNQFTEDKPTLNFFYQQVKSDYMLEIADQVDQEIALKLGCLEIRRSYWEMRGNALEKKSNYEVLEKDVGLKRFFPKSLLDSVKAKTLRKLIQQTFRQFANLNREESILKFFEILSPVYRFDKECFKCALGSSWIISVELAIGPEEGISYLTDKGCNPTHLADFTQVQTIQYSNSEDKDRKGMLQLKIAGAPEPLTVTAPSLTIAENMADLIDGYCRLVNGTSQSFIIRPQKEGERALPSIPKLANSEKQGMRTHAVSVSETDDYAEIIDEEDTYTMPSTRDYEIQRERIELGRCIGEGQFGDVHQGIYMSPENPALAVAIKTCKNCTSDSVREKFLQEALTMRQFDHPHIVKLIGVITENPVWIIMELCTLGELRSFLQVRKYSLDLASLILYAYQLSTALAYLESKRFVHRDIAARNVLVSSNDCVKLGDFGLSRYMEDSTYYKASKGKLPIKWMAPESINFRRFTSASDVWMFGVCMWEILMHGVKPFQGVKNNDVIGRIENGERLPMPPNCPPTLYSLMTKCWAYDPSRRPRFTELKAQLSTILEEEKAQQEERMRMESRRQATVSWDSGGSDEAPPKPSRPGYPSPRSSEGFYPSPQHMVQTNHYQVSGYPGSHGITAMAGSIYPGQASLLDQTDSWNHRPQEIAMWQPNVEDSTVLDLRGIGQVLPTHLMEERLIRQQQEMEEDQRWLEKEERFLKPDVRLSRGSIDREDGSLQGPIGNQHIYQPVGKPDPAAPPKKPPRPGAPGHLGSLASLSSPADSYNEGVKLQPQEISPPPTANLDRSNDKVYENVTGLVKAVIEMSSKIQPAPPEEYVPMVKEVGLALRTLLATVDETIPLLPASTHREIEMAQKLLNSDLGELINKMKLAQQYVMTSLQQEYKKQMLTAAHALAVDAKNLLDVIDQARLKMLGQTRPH
Sequence of Streptavidin (Streptomyces avidinii) (P22629 whole entry, looked up): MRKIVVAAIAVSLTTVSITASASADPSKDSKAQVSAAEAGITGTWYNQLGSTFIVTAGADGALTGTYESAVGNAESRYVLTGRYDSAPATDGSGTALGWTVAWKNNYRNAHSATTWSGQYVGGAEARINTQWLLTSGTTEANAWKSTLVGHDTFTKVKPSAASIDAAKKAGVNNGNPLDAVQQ
Sequence of Torsin-1A (Homo sapiens) (O14656 whole entry, looked up): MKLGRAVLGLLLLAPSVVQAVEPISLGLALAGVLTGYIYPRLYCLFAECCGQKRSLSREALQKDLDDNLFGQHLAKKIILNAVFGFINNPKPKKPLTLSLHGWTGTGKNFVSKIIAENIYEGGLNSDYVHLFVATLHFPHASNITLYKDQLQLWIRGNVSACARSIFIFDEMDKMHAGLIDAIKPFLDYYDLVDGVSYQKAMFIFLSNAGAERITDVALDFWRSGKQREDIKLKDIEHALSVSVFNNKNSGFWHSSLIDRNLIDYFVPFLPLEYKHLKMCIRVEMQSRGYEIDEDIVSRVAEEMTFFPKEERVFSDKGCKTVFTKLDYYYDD

Take `C=CCN(Cc1ccccc1)C(=O)C(c1cccs1)N(C(=O)/C=C\C(=O)O)c1ccc(CCO)cc1` (stereo not given): the composite z-score in test [1] was -1.02 and -0.261; in test [2], 0.285 and -0.623; in test [3] it was -0.411 and -0.574; in test [4], -1.94 and -2.45; in test [5], -1.48 and -1.4; in test [6] it was -1.78 and -1.47. Besides, the composite z-score in the test with Lefty1 was -1.9 and -1.42; in [8] it was -0.99 and -0.888; in test [10], -1.26 and -0.913; in test [15], -1.73 and -2.16; in test [16], -0.135 and -0.346; in the test with Torsin-1A (Homo sapiens) [17], -2.97 and -2.57. The composite z-score was -2.1 and -2.38 with Torsin-1A (Homo sapiens) [18]; -1.14 and -0.843 in test [19]. Besides, the z-score is 0.579 and 0.559 in [7]; 0.666 (inactive) and 0.381 (inactive) in test [9]; 0.735 (inactive) and 0.129 (inactive) in test [11]; -0.732 (inactive) and -1.02 (inactive) in test [12]; -0.0778 (inactive) and -0.0656 (inactive) in test [13]; 0.0736 (inactive) and -0.183 (inactive) in test [14].

Turning to `C=CCN(CCCC)C(=O)C(c1cccs1)N(C(=O)/C=C\C(=O)O)c1ccc(CCO)cc1` (stereo not given), the composite z-score was 1.25 and -2.52 in test [1]; -0.505 and -1.38 in test [2]; -0.504 and -1.21 in [3]; -1.08 and -1.59 in test [4]; -1.43 and -2.34 in [5]; -1.47 and -2.18 in [6]. Moreover, the composite z-score is -1.58 and -2.71 in the test on Lefty1; 0.266 and -2.25 in test [8]; -0.118 and -0.341 in [10]; -0.874 and -1.49 in test [15]; -0.195 and -0.331 in test [16]; -1.2 and -3.21 with Torsin-1A (Homo sapiens) [17]. Moreover, the composite z-score with Torsin-1A (Homo sapiens) [18] is -2.35 and -1.52; in [19], -0.463 and -1.18. Besides, the z-score is 0.65 and 0.624 in [7]; -2.48 (inactive) and -2.8 (inactive) in [9]; 0.197 (inactive) and 0.617 (inactive) in test [11]; -0.568 (inactive) and 0.123 (inactive) in [12]; -0.0818 (inactive) and 0.195 (inactive) in test [13]; -0.21 (inactive) and -0.185 (inactive) in [14].

For the molecule `Cc1ccc(S(=O)(=O)N[C@@H]2COC(=O)CC=C[C@@H](C)[C@@H]3C=C[C@H](O)[C@@H](COC(=O)CC=C[C@H]2C)O3)cc1`, the composite z-score in [1] was -0.226 and -0.118; in [2] it was -0.617 and -0.0999; in test [3], -0.466 and -0.318; in test [4], -0.656 and 0.267; in [5] it was 1.34 and 0.443; in test [6], 1.01 and 0.578. Further, the composite z-score in the test on Lefty1 is 1.26 and 0.632; in test [8] it was -0.113 and -0.0881; in test [10] it was -0.0379 and -0.0821; in [15], -0.298 and 0.657; in test [16], -0.111 and -0.157; in the test with Torsin-1A (Homo sapiens) [17], 0.815 and 0.176. Further, the composite z-score is 0.665 and 0.263 in the test with Torsin-1A (Homo sapiens) [18]; 1.43 and 0.631 in test [19]. Further, the z-score was 1.78 and -1.7 in test [7]; -0.92 (inactive) and 1.02 (inactive) in test [9]; -0.0259 (inactive) and -3.11 (inactive) in [11]; -0.356 (inactive) and -2.59 (inactive) in test [12]; -0.384 (inactive) and -0.478 (inactive) in [13]; -0.419 (inactive) and -0.201 (inactive) in [14].

With `C=CCN(C(=O)C1N(C(C)(C)CO)C(=O)C2C(C(=O)O)C3C=CC21O3)C(C)(C)C` (stereo not given), the composite z-score is -0.574 and -1.26 in test [1]; -0.937 and -0.349 in test [2]; -0.892 and -0.328 in [3]; -2.12 and 0.119 in test [4]; -1.98 and -1.82 in [5]; -2.47 and -2.04 in test [6]. The composite z-score with Lefty1 was -2.81 and -2.22; in test [8], -1.64 and 0.157; in test [10] it was -1.52 and -0.697; in test [15], -1.86 and -1.52; in test [16] it was -0.271 and -0.302; with Torsin-1A (Homo sapiens) [17] it was -3.46 and 0.256. Also, the composite z-score with Torsin-1A (Homo sapiens) [18] is -2.89 and 0.829; in test [19], -2.51 and -1.85. In addition, the z-score in test [7] is -0.377 and 0.637; in test [9], 0.0864 (inactive) and -0.639 (inactive); in test [11] it was -0.037 (inactive) and -0.67 (inactive); in test [12] it was 1.58 (inactive) and 1.05 (inactive); in test [13] it was 0.471 (inactive) and 0.996 (inactive); in test [14] it was 0.0027 (inactive) and -0.21 (inactive).

The record behind these values is PubChem BioAssay.
